Compound activity deposited in PubChem by Sanford-Burnham Center for Chemical Genomics.
eIF4H inh = inhibitors of RNA binding by human eIF4H; Q15056; 290,000 compounds, 0.94% hits; inhibition, % at 35 µM; eIF4H fluorescence polarization binding assay; AID 2012;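 also: calls also rest on retests at 20 µM and on dose response follow-up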
A3G deaminase = inhibitors of human APOBEC3G DNA deaminase | inhibition, % at 20 µM | Q9HC16 | 330,000 compounds, 0.28% hits | recombinant A3G, ssDNA deamination FAM/TAMRA fluorescence;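 active = inhibition of at least 40% at 20 µM, with no more than 30% in the related APOBEC3A deaminase screen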
Target sequence (Q9HC16 whole entry, looked up): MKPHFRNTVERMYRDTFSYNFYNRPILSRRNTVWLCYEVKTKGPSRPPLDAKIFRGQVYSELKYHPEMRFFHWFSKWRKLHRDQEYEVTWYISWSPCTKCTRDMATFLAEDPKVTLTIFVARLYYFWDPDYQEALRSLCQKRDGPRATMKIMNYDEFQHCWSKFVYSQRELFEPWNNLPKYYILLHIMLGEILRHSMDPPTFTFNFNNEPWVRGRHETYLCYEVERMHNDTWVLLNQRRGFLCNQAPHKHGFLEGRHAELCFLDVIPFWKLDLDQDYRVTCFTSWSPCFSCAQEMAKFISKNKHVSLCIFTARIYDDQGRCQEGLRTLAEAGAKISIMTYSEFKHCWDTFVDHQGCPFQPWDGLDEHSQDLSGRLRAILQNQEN
PHOSPHO1 inh = blocks human PHOSPHO1 phosphatase activity; Q8TCT1; recombinant PHOSPHO1, absorbance phosphatase assay; inhibition, % at 13.3 µM; 290,000 compounds, 1.1% hits; AID 1565; in the data active = inhibition above about 60%
A3A deaminase = human APOBEC3A DNA deaminase inhibition; recombinant A3A, FAM/TAMRA ssDNA deamination fluorescence; inhibition, % at 20 µM; 330,000 compounds, 0.41% hits;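 active = at least 40% inhibition at 20 µM here, with at most 30% in a related deaminase screen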
PABP1 MLLE inh = blocks PAM2 peptide binding to the PABP1 MLLE domain; GST-MLLE / FITC-PAM2 fluorescence polarization; P11940; 360,000 compounds, 0.36% hits; AID 588489; inhibition, % at 20 µM; in the data active = inhibition above about 35%, passing the limit was not always enough
PABP polyA inh = PABP-poly(A) binding inhibition. PABP-poly(A) RNA binding, fluorescence polarization. 290,000 compounds, 1% hits. calls only at 35 µM. P11940;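 also: calls also rest on retests at 20 µM and on dose response follow-up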
Large screens that a line does not name were inactive; ! = not active in a repeat. Shown are actives, neighbours in structure and some others; about 2.6% of the full set was active somewhere. Unless noted, no rule for the calls is given here.

Cc1cc(C)cc(C(=O)N2CC(=O)Nc3ccccc32)c1	none
C=C(C)C(=O)NC1=NN(c2ccccc2)C(=O)C1	none
CC1OC(OCC2OC(Oc3c(-c4ccc(O)cc4)oc4cc(O)cc(O)c4c3=O)C(O)C(O)C2O)C(O)C(O)C1O (stereo not given)	eIF4H inh inconclusive, PABP polyA inh inconclusive
S=C(Cc1cccnc1)N1CCOCC1	PHOSPHO1 inh 60
C=CCN1C(=O)c2ccc(C(=O)N3CCC(C(N)=O)CC3)cc2C1=O	none
Cc1ccccc1Nc1nc(CSc2nnnn2-c2ccccc2)cs1	PHOSPHO1 inh 95
O=C(NC(=S)Nc1ccccc1Br)c1ccco1	PABP1 MLLE inh 45
O=C(C[n+]1ccccc1)N/N=C/c1ccc(Br)cc1	none (no result: eIF4H inh, PHOSPHO1 inh, PABP polyA inh)
O=C1CC(NC(=O)C(F)(F)F)=NN1c1ccccc1	eIF4H inh active, PABP polyA inh active
Cc1oc(-c2ccccc2Cl)cc1-c1nn2c(-c3ccco3)nnc2s1	PHOSPHO1 inh 71.9 (no result: A3G deaminase, A3A deaminase, PABP1 MLLE inh)
CC1(C(=O)OCC(=O)Nc2nc(-c3ccc(F)c(F)c3)cs2)CC1(Cl)Cl (stereo not given)	none
CN(C)CCNCCCNc1c2ccccc2nc2cccc([N+](=O)[O-])c12	PABP1 MLLE inh 52 (no result: eIF4H inh, A3G deaminase, PHOSPHO1 inh, A3A deaminase, PABP polyA inh)
Cn1c(=S)[nH]c2ccccc21	PHOSPHO1 inh 73.9
O=C(NCc1ccccc1Cl)c1ccc(Cn2cc(C(F)(F)F)ccc2=O)cc1	PHOSPHO1 inh 64.6
Oc1cccc2cnccc12	none
O=S(=O)(c1ccc(NC(=S)Nc2ccccc2)cc1)N1CCOCC1	none
N#CCCn1c(=S)[nH]c2ccccc21	PHOSPHO1 inh 88.1
O=C1/C(=C\c2ccco2)SC(=S)N1C1CCCCC1	eIF4H inh 57 (no result: PABP1 MLLE inh)
Cc1[nH]n(-c2ccccc2)c(=O)c1C=NCCc1ccccc1	none
CN(C)c1ccc(C2C=C(c3ccc(Cl)cc3OC(F)F)Nc3ncnn32)cc1 (stereo not given)	PHOSPHO1 inh 67
CN(C)C(=O)c1cc(C(=O)c2ccc(Cl)cc2Cl)c[nH]1	none
CCn1c(/C=C/Nc2ccccc2)[n+](CC)c2cc(Cl)c(Cl)cc21	none
CC(C(=O)NC1C(=O)N2C(C(=O)O)=C(CSc3nnnn3C)CSC12)n1cc(Cl)cn1 (stereo not given)	PABP1 MLLE inh 42.8
COc1ccc2c(c1)CC/C(=C\Nc1ccc3c(c1)OCO3)C2=O	eIF4H inh 66, PABP polyA inh active
O=C(O)c1ccc2c(c1)CCC2	eIF4H inh 3.3, PABP polyA inh active
Cn1ncc(Cl)c1C(=O)N1CCN(c2ccccc2)CC1	none
CC(=O)Nc1ccc(NC(=O)CC2(CC(=O)N3CCOCC3)CCCC2)cc1	none (no result: eIF4H inh, PHOSPHO1 inh, PABP polyA inh)
COCCNC(=O)C1(C)CCCN(C(=O)Cc2ccc3ccccc3c2)C1 (stereo not given)	none (no result: eIF4H inh, A3G deaminase, PHOSPHO1 inh, A3A deaminase, PABP polyA inh)
Cc1cc(C)c[n+](-c2nc([O-])sc2C=O)c1	PHOSPHO1 inh 96
COCC(C)n1c(C)cc(C(=O)CSc2nnc(N)s2)c1C (stereo not given)	PHOSPHO1 inh 99
COc1ccc(CC(=O)NNC(=S)Nc2ccc(Br)cc2)cc1	PHOSPHO1 inh 98
CCC(/C=N/NC(=O)CCCCC(=O)N/N=C/C(CC)CC)CC	none
CCCC(=O)N1CCC1(C)C(=O)Nc1ncc(C(=O)OC)s1 (stereo not given)	none (no result: eIF4H inh, A3G deaminase, PHOSPHO1 inh, A3A deaminase, PABP polyA inh)
CCc1nnc(NC(=O)CCC(=O)N2CCN(S(=O)(=O)c3cc(Cl)ccc3OC)CC2)s1	PHOSPHO1 inh 70 (no result: eIF4H inh, PABP polyA inh)
c1ccc2c(c1)nnn2Cc1nnc2sc(-c3ccncc3)nn12	PHOSPHO1 inh 79
Nc1ccc(O)cc1C(=O)OCC(=O)c1ccc(C2CCCCC2)cc1	eIF4H inh 93, PABP polyA inh active (no result: A3G deaminase, A3A deaminase)
COC(=O)CSc1ccc2nnc(-c3ccc(OC)c(OC)c3)n2n1	none
CCCCCC(O)(c1ccccc1)C(CN1CCOCC1)c1ccccc1 (stereo not given)	none
COc1ccc(OC)c(-n2c(-c3cc(-c4ccc(F)cc4)n[nH]3)n[nH]c2=S)c1	PHOSPHO1 inh 91
CC(=O)NCc1nnc2c3ccccc3c(-c3ccccc3)nn12	PHOSPHO1 inh 61.0
Cc1ccc(CSCCNS(=O)(=O)c2ccccc2)cc1	eIF4H inh 50.2, PABP polyA inh active
CCOC(=O)Cc1csc(SC(C)C(=O)NC2CCCCC2C)n1 (stereo not given)	none (no result: eIF4H inh, PHOSPHO1 inh, PABP polyA inh)
Cc1ccsc1C1C=C(c2cccc(Br)c2)Nc2ncnn21 (stereo not given)	PHOSPHO1 inh 62
COc1cccc(NC(=O)C(c2ccccc2)N2CCCCC2)c1 (stereo not given)	eIF4H inh 8.5, PABP polyA inh active
CCC(C)(C)n1nnnc1C(c1cc2cc(OC)ccc2[nH]c1=O)N1CCc2ccccc21 (stereo not given)	none
O=C(CSc1nnc(-c2ccc(S(=O)(=O)N3CCCC3)cc2)n1CC1CCCO1)NC1CC1 (stereo not given)	PHOSPHO1 inh 84
Cc1cccc(-c2nnc(SCc3ccc(C#N)cc3)n2Cc2ccco2)c1	PHOSPHO1 inh 64
O=c1c2ccccc2nc2ccc(NCc3ccco3)nn12	PABP polyA inh active
CN(C(=O)CN1C(=O)S/C(=C\c2ccccc2Cl)C1=O)C1CCS(=O)(=O)C1 (stereo not given)	none
COc1ccc(CCNC(=O)CSc2nc(=O)n3cc(C)ccc3n2)cc1OC	none (no result: eIF4H inh, PHOSPHO1 inh, PABP polyA inh)
Cc1cc(-n2c(C)cc(C(=O)CSc3ccc4c(c3)OCCO4)c2C)no1	PHOSPHO1 inh 71
C/C(=N/NC(=O)c1ccc(O)cc1)c1cccc([N+](=O)[O-])c1	none
COc1ccc(CCc2nnc(CCC(=O)N(C)Cc3ccncc3C)o2)cc1	PHOSPHO1 inh 64
CCn1c(CC(=O)Nc2ccccc2F)nnc1SCC(=O)NC1=NCCS1	none (no result: eIF4H inh, A3G deaminase, PHOSPHO1 inh, A3A deaminase, PABP polyA inh)
CCCCn1c(SCC(=O)NC(C)CC)nc2ccc(N3CCOCC3)cc2c1=O (stereo not given)	PHOSPHO1 inh 60.5
Oc1ccc(C[C@H]2CNCCN2CCCCC2CCCCC2)cc1	none (no result: eIF4H inh, PHOSPHO1 inh, PABP polyA inh)
Cc1cc(C(F)(F)F)c2c(N)c(C(=O)Nc3cc(C)on3)sc2n1	eIF4H inh 59, PABP polyA inh active
O=C(CSc1nc2ccccc2nc1SCC(=O)N1CCCCC1)N1CCCCC1	PHOSPHO1 inh 71.1
CCn1c(SCC(=O)c2cc(C)n(CC3CCCO3)c2C)nc2ccccc21 (stereo not given)	PHOSPHO1 inh 73
N#Cc1c(SCC(N)=O)nc2c(c1-c1ccncc1)CCCC2	none
O=C(Cn1nc(C(=O)O)c2ccccc2c1=O)Nc1ccc(Cl)c(S(=O)(=O)N2CCOCC2)c1	none (no result: eIF4H inh, PHOSPHO1 inh, PABP polyA inh)
COc1ccc(CN2C(=O)C(CC(=O)NC3CCCCC3)CC(C(=O)N(C(C)C)C(C)C)=C2C)cc1 (stereo not given)	none (no result: eIF4H inh, A3G deaminase, PHOSPHO1 inh, A3A deaminase, PABP polyA inh)
CCc1nc2c(OCc3ccc(C(F)(F)F)cc3)cccn2c1N(C)C(=O)c1ccco1	none (no result: eIF4H inh, A3G deaminase, PHOSPHO1 inh, A3A deaminase, PABP polyA inh)
Cc1ccc(NC2c3ncccc3C(=O)N2c2ccccc2C)cc1C (stereo not given)	PHOSPHO1 inh 86
O=C(CSc1nc2ccccc2n1CC(=O)N1CCOCC1)N1CCCC1	none
